Assay results as given in publication PMC7862700, “An all-to-all approach to the identification of sequence-specific readers for epigenetic DNA modifications on cytosine”.

Legend:
Experiment in all cases: DAPPL (digital affinity profiling via proximity ligation, sequencing); 10 mM Tris-HCl pH 7.5, 50 mM NaCl, 1 mM DTT, 4% glycerol, room temperature, 30 min; GST-TFs on glutathione beads, 16-mer random dsDNA library, 0.1% formaldehyde crosslink after washing; high values mean tight binding
Conditions in all cases: protein: recombinant; tags: N-terminal GST; dsDNA, one strand shown
FLI1 = target: T1, FLI1 (Homo sapiens, UniProt Q01543 1-452)
T1 sequence: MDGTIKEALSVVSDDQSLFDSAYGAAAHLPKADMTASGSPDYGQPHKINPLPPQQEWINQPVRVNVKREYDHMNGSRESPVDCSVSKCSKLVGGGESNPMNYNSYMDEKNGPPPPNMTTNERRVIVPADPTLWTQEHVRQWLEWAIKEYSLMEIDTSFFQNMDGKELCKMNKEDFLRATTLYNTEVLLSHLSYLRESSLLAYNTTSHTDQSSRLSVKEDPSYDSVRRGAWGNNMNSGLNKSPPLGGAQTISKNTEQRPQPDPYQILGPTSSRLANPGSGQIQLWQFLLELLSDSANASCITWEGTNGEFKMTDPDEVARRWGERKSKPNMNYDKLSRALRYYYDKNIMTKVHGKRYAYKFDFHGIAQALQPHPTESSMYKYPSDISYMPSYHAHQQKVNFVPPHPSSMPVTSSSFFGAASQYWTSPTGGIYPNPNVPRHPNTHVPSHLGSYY
In short: (§1)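 Human transcription factors fused to GST were expressed in yeast, captured on glutathione beads, given DNA barcodes and pooled with a GST-only negative control. Pools were incubated with 200 nmole of a 16-mer random double-stranded DNA library in Tris/NaCl/DTT/glycerol buffer at room temperature for 30 min. They were then washed, crosslinked with 0.1% formaldehyde, proximity-ligated (BsaI/T4 ligase, 1 h, 37 °C), PCR-amplified and sequenced on an Illumina NextSeq500. Binding signal is each 6-mer's read frequency for a factor divided by its frequency for the GST control.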

ELK1 = target: T2, ELK1 (Homo sapiens, UniProt P19419 1-428)
T2 sequence: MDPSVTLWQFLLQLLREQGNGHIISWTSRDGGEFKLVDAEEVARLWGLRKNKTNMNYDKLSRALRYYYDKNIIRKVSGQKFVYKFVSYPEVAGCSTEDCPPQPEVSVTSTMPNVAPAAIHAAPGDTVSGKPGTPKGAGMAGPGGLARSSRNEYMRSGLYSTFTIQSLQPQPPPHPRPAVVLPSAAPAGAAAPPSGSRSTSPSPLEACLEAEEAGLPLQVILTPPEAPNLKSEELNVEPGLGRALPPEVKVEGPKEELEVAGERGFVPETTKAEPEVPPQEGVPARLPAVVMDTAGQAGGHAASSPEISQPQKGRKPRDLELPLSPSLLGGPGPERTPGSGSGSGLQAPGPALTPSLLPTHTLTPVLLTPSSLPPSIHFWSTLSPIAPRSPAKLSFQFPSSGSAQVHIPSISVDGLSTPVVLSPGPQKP
In short: as §1

GABPA = target: T3, GABPA (Homo sapiens, UniProt Q06546 1-454)
T3 sequence: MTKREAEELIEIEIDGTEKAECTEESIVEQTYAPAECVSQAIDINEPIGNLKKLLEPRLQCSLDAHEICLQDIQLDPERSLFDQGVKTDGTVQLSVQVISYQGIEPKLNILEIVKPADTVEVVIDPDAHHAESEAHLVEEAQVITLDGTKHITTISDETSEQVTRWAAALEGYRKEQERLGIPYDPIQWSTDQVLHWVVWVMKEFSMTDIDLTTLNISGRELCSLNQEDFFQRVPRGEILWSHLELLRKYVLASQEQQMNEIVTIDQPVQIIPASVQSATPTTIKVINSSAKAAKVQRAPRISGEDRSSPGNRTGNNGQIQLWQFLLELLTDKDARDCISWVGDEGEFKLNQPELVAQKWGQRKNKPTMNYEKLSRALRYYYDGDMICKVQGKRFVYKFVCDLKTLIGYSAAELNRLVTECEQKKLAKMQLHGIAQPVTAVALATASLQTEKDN
In short: as §1

ERG = target: T4, ERG (Homo sapiens, UniProt P11308 1-479)
T4 sequence: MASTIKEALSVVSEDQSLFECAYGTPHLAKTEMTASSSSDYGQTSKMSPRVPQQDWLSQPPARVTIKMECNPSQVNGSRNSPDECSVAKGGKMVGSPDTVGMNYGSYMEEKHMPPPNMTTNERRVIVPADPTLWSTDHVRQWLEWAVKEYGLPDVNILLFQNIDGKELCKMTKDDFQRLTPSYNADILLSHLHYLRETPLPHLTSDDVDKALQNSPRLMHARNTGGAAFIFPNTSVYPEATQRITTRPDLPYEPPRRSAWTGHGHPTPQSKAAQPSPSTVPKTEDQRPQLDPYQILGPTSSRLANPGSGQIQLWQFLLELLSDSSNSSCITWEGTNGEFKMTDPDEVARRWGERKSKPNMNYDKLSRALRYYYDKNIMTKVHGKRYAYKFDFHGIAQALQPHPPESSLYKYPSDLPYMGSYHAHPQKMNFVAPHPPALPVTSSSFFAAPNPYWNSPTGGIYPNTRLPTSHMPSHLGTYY
In short: as §1

ELF1 = ELF1 (Homo sapiens, UniProt P32519 1-619)
Chain of ELF1 (P32519 whole entry): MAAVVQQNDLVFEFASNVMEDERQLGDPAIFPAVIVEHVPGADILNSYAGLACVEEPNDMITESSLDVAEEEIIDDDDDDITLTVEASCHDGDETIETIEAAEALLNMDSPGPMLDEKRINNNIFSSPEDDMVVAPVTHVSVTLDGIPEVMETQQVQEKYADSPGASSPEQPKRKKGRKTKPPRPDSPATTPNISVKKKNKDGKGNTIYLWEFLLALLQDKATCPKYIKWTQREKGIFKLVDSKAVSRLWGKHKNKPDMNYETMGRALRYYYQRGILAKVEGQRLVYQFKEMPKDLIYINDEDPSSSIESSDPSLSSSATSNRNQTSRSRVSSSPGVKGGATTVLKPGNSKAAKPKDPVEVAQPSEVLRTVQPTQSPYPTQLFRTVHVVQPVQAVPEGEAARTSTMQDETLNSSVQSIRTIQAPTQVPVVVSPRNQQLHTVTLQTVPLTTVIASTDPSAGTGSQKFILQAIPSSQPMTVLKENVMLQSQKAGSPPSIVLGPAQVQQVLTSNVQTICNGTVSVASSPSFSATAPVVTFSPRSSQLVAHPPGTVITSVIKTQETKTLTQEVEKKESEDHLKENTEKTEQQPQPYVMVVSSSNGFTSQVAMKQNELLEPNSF
In short: as §1

EHF = target: T5, EHF (Homo sapiens, UniProt Q9NZC4 1-300)
T5 sequence: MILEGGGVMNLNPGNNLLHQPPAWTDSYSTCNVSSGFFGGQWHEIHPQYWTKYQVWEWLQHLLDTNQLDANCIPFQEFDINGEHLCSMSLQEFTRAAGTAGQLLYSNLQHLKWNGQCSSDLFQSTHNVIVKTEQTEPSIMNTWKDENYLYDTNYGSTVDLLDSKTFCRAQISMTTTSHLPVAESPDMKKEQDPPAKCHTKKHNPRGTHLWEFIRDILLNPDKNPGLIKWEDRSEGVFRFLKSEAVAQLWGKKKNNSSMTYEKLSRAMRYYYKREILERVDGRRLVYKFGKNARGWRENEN
In short: as §1

SPI1 = SPI1 (Homo sapiens, UniProt P17947 1-270)
In short: as §1

SPIB = SPIB (Homo sapiens, UniProt Q01892 1-262)
Chain of SPIB (Q01892 whole entry): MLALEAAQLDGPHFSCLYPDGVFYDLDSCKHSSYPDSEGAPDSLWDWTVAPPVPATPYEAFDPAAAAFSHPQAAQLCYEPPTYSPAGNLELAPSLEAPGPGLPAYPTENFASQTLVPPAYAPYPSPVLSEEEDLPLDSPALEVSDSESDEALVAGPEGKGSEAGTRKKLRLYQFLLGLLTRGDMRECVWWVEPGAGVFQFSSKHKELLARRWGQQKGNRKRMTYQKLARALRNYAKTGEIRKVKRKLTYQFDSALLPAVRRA
In short: as §1

ELK3 = target: T6, ELK3 (Homo sapiens, UniProt P41970 1-407)
T6 sequence: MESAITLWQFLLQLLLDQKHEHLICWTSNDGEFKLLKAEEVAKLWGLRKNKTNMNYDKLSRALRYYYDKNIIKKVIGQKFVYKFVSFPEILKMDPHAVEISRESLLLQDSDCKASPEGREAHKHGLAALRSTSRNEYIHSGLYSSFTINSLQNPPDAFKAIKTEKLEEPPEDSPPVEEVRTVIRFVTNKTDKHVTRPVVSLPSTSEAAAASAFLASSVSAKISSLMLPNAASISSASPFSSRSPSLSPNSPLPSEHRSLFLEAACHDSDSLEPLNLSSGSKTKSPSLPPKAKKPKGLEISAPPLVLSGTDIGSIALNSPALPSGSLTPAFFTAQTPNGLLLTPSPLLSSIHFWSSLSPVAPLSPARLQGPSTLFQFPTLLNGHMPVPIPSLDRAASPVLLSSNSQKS
In short: as §1

Q: Which results are given for CTTTCA?
A: binding signal (FLI1): 1.45 fold enrichment (6-mer frequency, TF over GST control); binding signal (ELK1): 1.32 fold enrichment (6-mer frequency, TF over GST control); binding signal (GABPA): 1.46 fold enrichment (6-mer frequency, TF over GST control); binding signal (ERG): 1.23 fold enrichment (6-mer frequency, TF over GST control); binding signal (ELF1): 1.41 fold enrichment (6-mer frequency, TF over GST control); binding signal (EHF): 1.3 fold enrichment (6-mer frequency, TF over GST control); binding signal (SPI1): 1.45 fold enrichment (6-mer frequency, TF over GST control); binding signal (SPIB): 1.28 fold enrichment (6-mer frequency, TF over GST control); binding signal (ELK3): 1.36 fold enrichment (6-mer frequency, TF over GST control)

Q: For AAAGTT, which binding signal (FLI1) is on record?
A: 1.07 fold enrichment (6-mer frequency, TF over GST control)

Q: And the binding signal (ELK1)?
A: 1.05 fold enrichment (6-mer frequency, TF over GST control)

Q: And the binding signal (GABPA)?
A: 1.13 fold enrichment (6-mer frequency, TF over GST control)

Q: What about the binding signal (ERG) of the same sequence?
A: 1.02 fold enrichment (6-mer frequency, TF over GST control)

Q: And the binding signal (ELF1)?
A: 1.08 fold enrichment (6-mer frequency, TF over GST control)

Q: What about the binding signal (EHF) of the same sequence?
A: 1.1 fold enrichment (6-mer frequency, TF over GST control)

Q: And the binding signal (SPI1)?
A: 1.07 fold enrichment (6-mer frequency, TF over GST control)

Q: What about the binding signal (SPIB) of the same sequence?
A: 1.16 fold enrichment (6-mer frequency, TF over GST control)

Q: And the binding signal (ELK3)?
A: 1.17 fold enrichment (6-mer frequency, TF over GST control)

Q: With CTTGCA as the sequence, how does the binding signal (FLI1) read?
A: 1.33 fold enrichment (6-mer frequency, TF over GST control)

Q: What about the binding signal (ELK1) of the same sequence?
A: 1.44 fold enrichment (6-mer frequency, TF over GST control)

Q: And the binding signal (GABPA)?
A: 1.31 fold enrichment (6-mer frequency, TF over GST control)

Q: What about the binding signal (ERG) of the same sequence?
A: 1.27 fold enrichment (6-mer frequency, TF over GST control)

Q: What about the binding signal (ELF1) of the same sequence?
A: 1.4 fold enrichment (6-mer frequency, TF over GST control)

Q: And the binding signal (EHF)?
A: 1.33 fold enrichment (6-mer frequency, TF over GST control)

Q: What about the binding signal (SPI1) of the same sequence?
A: 1.25 fold enrichment (6-mer frequency, TF over GST control)

Q: And the binding signal (SPIB)?
A: 1.26 fold enrichment (6-mer frequency, TF over GST control)

Q: What about the binding signal (ELK3) of the same sequence?
A: 1.34 fold enrichment (6-mer frequency, TF over GST control)

Q: For TCCCCA, which binding signal (FLI1) is on record?
A: 1.38 fold enrichment (6-mer frequency, TF over GST control)

Q: And the binding signal (ELK1)?
A: 1.29 fold enrichment (6-mer frequency, TF over GST control)

Q: And the binding signal (GABPA)?
A: 1.21 fold enrichment (6-mer frequency, TF over GST control)

Q: What about the binding signal (ERG) of the same sequence?
A: 1.42 fold enrichment (6-mer frequency, TF over GST control)

Q: What about the binding signal (ELF1) of the same sequence?
A: 1.39 fold enrichment (6-mer frequency, TF over GST control)

Q: And the binding signal (EHF)?
A: 1.45 fold enrichment (6-mer frequency, TF over GST control)

Q: And the binding signal (SPI1)?
A: 1.63 fold enrichment (6-mer frequency, TF over GST control)

Q: And the binding signal (SPIB)?
A: 1.16 fold enrichment (6-mer frequency, TF over GST control)

Q: And the binding signal (ELK3)?
A: 1.34 fold enrichment (6-mer frequency, TF over GST control)

Q: TTGTAG was tested. Which binding signal (FLI1) did it give?
A: 1.13 fold enrichment (6-mer frequency, TF over GST control)

Q: What about the binding signal (ELK1) of the same sequence?
A: 1.19 fold enrichment (6-mer frequency, TF over GST control)

Q: And the binding signal (GABPA)?
A: 1.12 fold enrichment (6-mer frequency, TF over GST control)

Q: And the binding signal (ERG)?
A: 1.12 fold enrichment (6-mer frequency, TF over GST control)

Q: And the binding signal (ELF1)?
A: 1.14 fold enrichment (6-mer frequency, TF over GST control)

Q: And the binding signal (EHF)?
A: 1.11 fold enrichment (6-mer frequency, TF over GST control)

Q: What about the binding signal (SPI1) of the same sequence?
A: 1.07 fold enrichment (6-mer frequency, TF over GST control)

Q: And the binding signal (SPIB)?
A: 1.23 fold enrichment (6-mer frequency, TF over GST control)

Q: What about the binding signal (ELK3) of the same sequence?
A: 1.2 fold enrichment (6-mer frequency, TF over GST control)

Q: For TAACCA, which binding signal (FLI1) is on record?
A: 1.12 fold enrichment (6-mer frequency, TF over GST control)

Q: What about the binding signal (ELK1) of the same sequence?
A: 1.12 fold enrichment (6-mer frequency, TF over GST control)

Q: And the binding signal (GABPA)?
A: 1.08 fold enrichment (6-mer frequency, TF over GST control)

Q: And the binding signal (ERG)?
A: 1.12 fold enrichment (6-mer frequency, TF over GST control)

Q: What about the binding signal (ELF1) of the same sequence?
A: 1.11 fold enrichment (6-mer frequency, TF over GST control)

Q: And the binding signal (EHF)?
A: 1.15 fold enrichment (6-mer frequency, TF over GST control)

Q: And the binding signal (SPI1)?
A: 1.06 fold enrichment (6-mer frequency, TF over GST control)

Q: And the binding signal (SPIB)?
A: 1.11 fold enrichment (6-mer frequency, TF over GST control)

Q: And the binding signal (ELK3)?
A: 1.16 fold enrichment (6-mer frequency, TF over GST control)

Q: Which binding signal (FLI1) does the source give for ATAGTT here?
A: 1.18 fold enrichment (6-mer frequency, TF over GST control)

Q: What about the binding signal (ELK1) of the same sequence?
A: 1.16 fold enrichment (6-mer frequency, TF over GST control)

Q: And the binding signal (GABPA)?
A: 1.16 fold enrichment (6-mer frequency, TF over GST control)

Q: What about the binding signal (ERG) of the same sequence?
A: 1.18 fold enrichment (6-mer frequency, TF over GST control)

Q: And the binding signal (ELF1)?
A: 1.16 fold enrichment (6-mer frequency, TF over GST control)

Q: What about the binding signal (EHF) of the same sequence?
A: 1.18 fold enrichment (6-mer frequency, TF over GST control)

Q: What about the binding signal (SPI1) of the same sequence?
A: 1.11 fold enrichment (6-mer frequency, TF over GST control)

Q: What about the binding signal (SPIB) of the same sequence?
A: 1.2 fold enrichment (6-mer frequency, TF over GST control)

Q: What about the binding signal (ELK3) of the same sequence?
A: 1.11 fold enrichment (6-mer frequency, TF over GST control)
